Source: PubChem
Pf apPOL block = Pf-apPOL DNA polymerase inhibition. Recombinant Pf-apPOL, molecular beacon fluorescence, 1.5 h. inhibition, % at 10 µM. hit rate 0.25% among 210,000
mHTT-CaM PPI inh = inhibitors of human mutant huntingtin-calmodulin interaction; P42858; AlphaScreen His-mHTT/GST-CaM binding, luminescence; inhibition, % at 15 µM; hit rate 3.6% among 190,000; AID 1671202
Large screens that a line does not name were inactive; ! = not active in a repeat. A selection: hits, their analogues and other compounds. The true share with any hit is near 3.5%. No stated cut-off is given here; in the data, active means inhibition above about 50%; inactive means the rest.

COc1ccc(CC(=O)NCC2(O)CCCC2)cc1	none
COc1ccc(CNC(=O)c2cc3c(n2C)CCN(Cc2ccc(F)cc2)C3)cc1OC	mHTT-CaM PPI inh 76
CCOc1cc2c(cc1OCC)C1C(C(=O)Nc3cc(C)ccn3)c3ccccc3C(=O)N1CC2 (centres undefined)	mHTT-CaM PPI inh 51
COc1cc(C=Nc2ccc(O)c(-c3nc4ccccc4s3)c2)ccc1O	mHTT-CaM PPI inh 79
COc1cc(C=Nc2ccc(NC(C)=O)cc2)cc(OC)c1OC	none
COc1cc(C=Nc2ccc(Nc3ccccc3)cc2)c([N+](=O)[O-])cc1OC	mHTT-CaM PPI inh 96
O=C(Cc1ccsc1)N1CCn2c(nnc2-c2ccccc2)C1	none
O=C(Nc1c2c(nn1-c1ccc([N+](=O)[O-])cc1)CSC2)c1cccc(C(F)(F)F)c1	mHTT-CaM PPI inh 57
CCOc1cc(O)c(-c2n[nH]c(C)c2-c2ccc(F)cc2)cc1CC	none
O=C(Nc1ccccc1[N+](=O)[O-])c1ccc(Cl)c(S(=O)(=O)Nc2ccc(Cl)cc2)c1	mHTT-CaM PPI inh 86.4
CCN1CCN(c2ncc3c(n2)CCN(Cc2ccccc2F)C3)CC1	mHTT-CaM PPI inh 56
CCOC(=O)N1CCN(C(=O)c2cc(-c3ccco3)[nH]n2)CC1	none
CC1CC(C)CN(S(=O)(=O)c2cc(Br)cc3c2N(C(=O)C2CC2)CC3)C1 (centres undefined)	none
CCOc1ccc2c(c1)-c1c(ssc1=S)C(C)(C)N2	mHTT-CaM PPI inh 51.2 (no result: Pf apPOL block)
O=C1C2C3C=CC(C3)C2C(=O)N1c1ccc(NCc2ccccn2)c([N+](=O)[O-])c1 (centres undefined)	none
COCC(=O)N1CCCC2(C1)Nc1ccccc1NC2=NCc1ccccc1 (centres undefined)	mHTT-CaM PPI inh 51
CCC(=O)N1CCCN(C(C)=O)CC1	none
O=C(Nc1nccs1)C(=O)N1CCN(C(c2ccccc2)c2ccccc2)CC1	none
CC(C)C1C(=O)N(Cc2cn(Cc3ccco3)nn2)CCS(=O)(=O)N1Cc1ccc(-c2ccc(Cl)c(Cl)c2)cc1 (centres undefined)	mHTT-CaM PPI inh 83
COc1cc(/C=C2\NC(=O)NC2=O)cc(Br)c1OCc1cccc(F)c1	none
NC1CCNC1 (centres undefined)	none (no result: mHTT-CaM PPI inh)
CN(C)c1ccc(C(CNC(=O)c2cccc([N+](=O)[O-])c2)N2CCOCC2)cc1 (centres undefined)	none
CCN(c1cccc(C)c1)C(C(=O)Nc1ccc(OC)cc1)c1cc2c(cc1[N+](=O)[O-])OCO2 (centres undefined)	none
CCN1c2cc(C)ccc2-n2cccc2C12CCN(C(=O)Nc1cc(F)ccc1F)CC2	mHTT-CaM PPI inh 51
c1cnc(-c2n[nH]c(C3CCCN(CC4CCCCC4)C3)n2)cn1 (centres undefined)	mHTT-CaM PPI inh 54
CCC(=O)N1CCN(c2nc(C)nc(C)c2Cc2c(F)cccc2Cl)CC1	none
O=C1C2=C(Nc3ccccc3SC2c2ccco2)c2ccccc21 (centres undefined)	mHTT-CaM PPI inh 69
Cc1ccnc(NS(=O)(=O)c2ccc(NC(=O)/C=C/c3ccc4c(c3)OCO4)cc2)n1	none
CC1CCCCN1CCCNC(=O)C1CCN(c2nc3cccnc3s2)CC1 (centres undefined)	none
Cn1cc2c3c(cccc31)CN(C(=O)c1ccccc1F)CC2	none
O=[N+]([O-])c1cc(C=Nc2ccc3nc(-c4ccccc4)[nH]c3c2)c(O)c([N+](=O)[O-])c1	none
Cc1cccc(C(=O)Nc2ccc(I)cc2)c1	Pf apPOL block 77.4
CC(=O)c1ccc(OCc2cn(CC(=O)c3ccc(O)cc3)nn2)cc1	none
CCCn1cnc2ccc(-c3noc(Cc4cccs4)n3)cc21	none
CC(C)C1C(=O)N(Cc2cn(CC3CCCCC3)nn2)CCS(=O)(=O)N1Cc1ccc(-c2ccc(F)cc2)cc1 (centres undefined)	none
COc1ccc(N=Cc2cc3c(cc2[N+](=O)[O-])OCO3)cc1OC	none
COc1ccc(Cl)cc1C(=O)Oc1cc(C)[nH]c(=O)c1[N+](=O)[O-]	none
CCC1CCCCN1C(=O)c1c(C)oc2ccn(Cc3ccccc3F)c(=O)c12 (centres undefined)	mHTT-CaM PPI inh 68
Cc1ccnc(NC(=O)C2CCCC2)c1	none
Cc1ccc(-n2ncc3c(=O)[nH]c(SCC(=O)O)nc32)cc1C	Pf apPOL block 72
C[C@H](c1ccccc1)N1C[C@@H](COCc2ccccc2)Oc2cc(N3CC[C@@H](O)C3)ccc2S1(=O)=O	none
Cc1cccc(NC(=O)CSc2nc3c(c(=O)n2-c2ccc([N+](=O)[O-])cc2)SCC3)c1C	none
CCCNc1cc(N2CCCC(CCC(=O)Nc3ccc(OC)c(OC)c3)C2)ncn1 (centres undefined)	none
COc1ccc(OC)c(CN2CCc3nc(N4CCN(c5ccccn5)CC4)ncc3C2)c1	mHTT-CaM PPI inh 50
O=C(Nc1cccc(-c2nc3ccccc3[nH]2)c1)c1ccc([N+](=O)[O-])cc1	mHTT-CaM PPI inh 84!
COc1cccc(C(=O)N2CCC3(CC2)NC(=O)N(Cc2ccccc2Cl)C3=O)c1	none
COc1ccc(C2CC(c3ccc(C)cc3)Nc3ncnn32)c(OC)c1OC (centres undefined)	none
Cc1ccc(-c2c(C#N)c(N)n3c(nc4ccccc43)c2C#N)cc1	none
O=C(Nc1cccc2c1C(=O)c1ccccc1C2=O)c1ccc(Cl)s1	none
Cc1cc(O)c2c(c1)OC(=Cc1ccc(F)cc1)C2=O	none
COc1ccccc1C(=O)N1CCc2c(c(C(=O)NCc3ccc(F)cc3)nn2C)C1	mHTT-CaM PPI inh 71
Cc1cccc(NC(=O)N2CCC(N3CCN(Cc4ccc(F)cc4)C3=O)CC2)c1C	none
Cc1cc2[nH]c(C(=O)Nc3cccc(F)c3C)c(CN3CCOCC3)c2s1	none
CCC(C)Nc1nc(C)nc2c1c(C)nn2-c1ccccc1 (centres undefined)	mHTT-CaM PPI inh 99
N#C/C(=C\c1c(F)cccc1Cl)c1nn(CCO)c(N)c1C#N	none
N#CC1=C(N)SC(N)=C(C#N)C1c1ccc(Cl)cc1	none
O=C(CSc1nc2c(c(=O)n1-c1ccc(F)cc1)SCC2)Nc1cccc(F)c1	none
CCc1sc(NC(C)=O)nc1-c1cc2ccccc2oc1=O	none
O=C(c1cccs1)N1CCN(c2cc(N3CCCCC3)c(F)cc2[N+](=O)[O-])CC1	mHTT-CaM PPI inh 51.0
CCN1c2cc(C)ccc2-n2cccc2C12CCN(C(=O)Nc1ccc(F)cc1)CC2	none
Cc1cc(C)nc(NS(=O)(=O)c2ccc(NC(=O)CSc3ncn[nH]3)cc2)n1	Pf apPOL block 62
COc1ccc(C(=O)Nc2nnc(C3CC(=O)N(c4ccccc4)C3)o2)cc1 (centres undefined)	none
O=C(Nc1ccc(Cl)c(C(F)(F)F)c1)C(NS(=O)(=O)c1cccs1)c1ccccc1 (centres undefined)	mHTT-CaM PPI inh 100
CSc1ccc(C2Nc3cccc4cccc(c34)N2)cc1	mHTT-CaM PPI inh 69 (no result: Pf apPOL block)
COCCn1cc2c3c(cccc31)CN(C(=O)Cc1ccccc1C)CC2	mHTT-CaM PPI inh 63
CCC(C)c1ccc(N2CC(C(=O)O)CC2=O)cc1 (centres undefined)	none
COc1ccc(CC(=O)Nc2c3c(nn2-c2ccc(Cl)cc2)CS(=O)(=O)C3)cc1	none
OCCCNc1ncnc2sc3c(c12)CCC3	none (no result: Pf apPOL block)
Cc1ccc(CNC(=O)C2CCc3sc(C(=O)N4CCOCC4)cc3C2)cc1 (centres undefined)	none
COc1ccc(C(F)(F)F)cc1NC(=O)C1CCCN(c2ccc(-c3ccco3)nn2)C1 (centres undefined)	mHTT-CaM PPI inh 77.0
COc1cc2c(cc1OC)C(C(=O)NCc1cccnc1)C1c3ccccc3CCN1C2=O (centres undefined)	none
O=C(CN1CCC(c2nc(-c3cccc(F)c3)no2)CC1)Nc1ccc2c(c1)CCC2	none
Cc1ccc(Cl)c(OCC(O)Cn2c(C)nc3ccccc32)c1 (centres undefined)	none
O=C(CN1C(=O)c2ccccc2C1=O)NCCCN1CCCC1=O	none
Oc1oc(-c2ccccc2F)nc1C=Nc1cccc(Cl)c1	Pf apPOL block 72.5
CCc1cccc(NC(=O)c2csc3c2CCCC3)c1	none
Cc1ncc(CO)c2cc(C(N)=O)c(=Nc3ccc(Cl)c(Cl)c3)oc12	none
COc1cc(NC(=O)Cn2nc3c(cc2=O)CCCC3)cc(OC)c1OC	none
Cc1nc2c(C(=O)NCc3ccccc3)cnn2c(C)c1Cc1ccc(Cl)cc1	none
